HSF1 activator – HSF-1 activators, primary screen, NIH3T3-HGL cells, MG132 stress, luminescence, single point. hit rate 1.7% among 300,000. activation, % at 9 µM. NIH3T3-HGL HSF-1 luciferase reporter, 8 h; 100% = twice DMSO control signal;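 active = mean replicate activation of at least 50% with a set share of replicates each reaching 50%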;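 note: 0% = median of the neutral control wells and 100% = twice that signal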
AHR activator – AHR activators, primary screen, cell-based, luminescence, luciferase reporter, human. Aryl hydrocarbon receptor (Homo sapiens), P35869. hit rate 2.5% among 320,000. AHR-responsive luciferase reporter cells. activation, % at 5 µM; in the data active = activation above about 47%;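 note: 0% = vehicle wells and 100% = reference agonist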
HSF1 inhib – HSF1 inhibitors in luciferase reporter cells, primary screen, cell-based, NIH3T3, luminescence | NIH3T3-HGL HSE-luciferase, MG132-induced, luminescence 8 h; active compounds read low | activity change, negative = inhibition, % at 7.5 µM (by protocol) | hit rate 0.77% among 300,000;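 active = more than half of replicate wells show activity change below -50%, luminescence cut by over half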;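 note: luciferase reports HSF-1 transcriptional activity via heat shock element; 0% = median of DMSO wells and -100% = zero luminescence signal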
NR0B1 inh – DAX1 (NR0B1) inhibitors, primary screen, cell-based, HEK293, Gal4-DAX1, luciferase luminescence | HEK293 Gal4-DAX1 luciferase reporter | inhibition, % at 6.75 µM | hit rate 0.99% among 340,000 | AID 504766, 2011;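 active = inhibition above the mean over all tested compounds plus 3 SD, cut at about 4.2% in these data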;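 note: 0% = DAX1-transfected cells with DMSO and 100% = empty-vector control cells with DMSO; inhibition shows as a rise in luminescence from relieved DAX1 repression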
GAA850 FXN act – FXN promoter activators, primary screen, cell-based, luciferase luminescence, HEK293 lucGAA850. HEK293 lucGAA850 FXN promoter luciferase reporter, 24 h; percent of 10 µM SAHA response. activation, % at 6 µM. hit rate 0.56% among 360,000. AID 540364, 2011;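 active = activation above the average of all compounds screened plus 3 SD, cutoff fixed separately per campaign, cut at about 7.5% in these data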;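 note: 0% = DMSO wells and 100% = 10 µM SAHA wells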
HSP90 inh – HSP90 inhibitors, primary screen, cell lysate, luminescence. Heat shock protein HSP 90 (rabbit reticulocyte lysate; luciferase refolding). Rabbit reticulocyte lysate, luciferase refolding luminescence, 3 h. inhibition, % at 5.6 µM. hit rate 0.91% among 290,000;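 active = inhibition above the screen-wide mean plus 3 SD, computed separately per campaign, cut at about 16% in these data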;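 note: 0% = DMSO wells and 100% = 60 µM geldanamycin wells; inhibitors lower the luminescence because luciferase stays unfolded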
AHR act confirm – AHR activators, confirmation, cell-based, luminescence, luciferase reporter, human; shares compounds with AHR activator; human cells, AHR-responsive luciferase reporter; activation, % at 9 µM; hit rate 87% among 2,300; in the data active = activation above about 49%;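 note: HepG2 hepatoma cells carrying a DRE-driven firefly luciferase reporter; 0% = vehicle wells and 100% = reference agonist wells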
PXR act counter – human PXR activators, counter-screen for AHR activator project, cell-based, luciferase luminescence; AID 434939, 2010; cell-based PXR reporter; activation, % at 11.6 µM; hit rate 88% among 2,300; shares compounds with AHR activator; in the data active = activation above about 11%;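 note: human hepatoma DPX-2 cells expressing full-length human PXR; 0% = DMSO and 100% = reference agonist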
Numbers without * were called inactive; / = not tested or not shown. Shown are actives, neighbours in structure and some others; about 5.9% of the full set was active somewhere.

SMILES	HSF1 activator	AHR activator	HSF1 inhib	NR0B1 inh	GAA850 FXN act	HSP90 inh	AHR act confirm	PXR act counter
C/C(=N/NC(=S)Nc1cccc(C)c1)c1cccc([N+](=O)[O-])c1	23	106*	9	0	1	-1	83*	100*
CC/C(=N\NC(=S)Nc1cccc(C)c1)c1ccccc1	13	87*	-1	-2	5	1	55*	24*
Cc1cccc(NC2=C(NCCO)C(=O)c3ccccc3C2=O)c1	50	113*	27	-2	2	2	77*	65*
CCOc1ccc(NC(=O)CSC2=NCCN2)cc1	16	1	-2	-1	2	3	/	/
CN(C)c1ccc(Nc2nc(N)c([N+](=O)[O-])c(N3CCOCC3)n2)cc1	-15	82*	-7	-2	3	1	68*	39*
Cn1/c(=N/NC(=O)c2cccc(OC(F)F)c2)sc2ccccc21	10	118*	6	3	3	-5	110*	119*
CC(=O)c1c(C)[nH]c(C(=O)OCC(=O)Nc2ccc(Cl)c(S(=O)(=O)N(C)C)c2)c1C	6	3	-14	-3	-2	-2	/	/
COC(=O)C(Cc1c[nH]c2ccccc12)NC(=O)C1CC1 (stereo not given)	12	14	-6	1	1	0	/	/
CCOc1cccc2sc(NC(=O)c3ccc(Br)s3)nc12	38	97*	12	-1	-1	-1	20	13*
CC1CCCCN1C(=O)CCS(=O)(=O)c1cc2c(cc1Cl)NC(=O)CO2 (stereo not given)	-8	-2	3	1	0	-1	/	/
Cn1cccc1/C=N/n1c(-c2ccc(Cl)cc2)n[nH]c1=S	6	89*	5	0	0	-1	81*	25*
Cc1ccc(CC(=O)O/N=C(\N)c2ccncc2)cc1	-5	12	4	1	2	-1	/	/
O=C(NC(=S)Nc1cccc(F)c1)c1cccc([N+](=O)[O-])c1	18	96*	14	-2	2	-1	40	30*
Cc1cccc(NC(=O)CSc2nnc(-c3cc(C)n(-c4ccccc4)c3C)o2)c1C	-45	-2	-30	0	-5	7	/	/
COc1ccc(OC)c2nc(-c3cccnc3)ccc12	6	93*	4	2	1	-1	143*	22*
CC(=O)c1c(C)[nH]c(C(=O)Nc2ccc(Cl)c(S(=O)(=O)N(C)C)c2)c1C	-11	81*	-4	10.0*	3	1	83*	53*
O=[N+]([O-])c1cncn1CCN1CCOCC1	/	/	/	-1	-3	/	/	/
CNCCCOc1ccc2c(c1)CCC2	1	1	5	1	5	0	/	/
CCCC(C)NC(=O)CSc1nnc2ccccn12 (stereo not given)	-11	2	-9	1	1	-2	/	/
COc1cc(C(=O)N/N=c2/sc3ccccc3n2C)cc(OC)c1OC	27	171*	10	0	1	0	82*	56*
O=C(/C=C/c1ccccc1[N+](=O)[O-])Nc1cccnc1	25	145*	19	1	1	-2	83*	33*
CC(=O)c1c(C)[nH]c(C(=O)Nc2cccc(S(=O)(=O)N3CCOCC3)c2)c1C	5	100*	3	1	2	-3	78*	34*
COC(=O)c1ccc(NC(=S)N2CCN(CCO)CC2)cc1	2	3	2	-1	0	0	/	/
Cn1c(=NCC(O)COc2ccccc2)sc2ccccc21 (stereo not given)	7	-13	6	0	1	-2	/	/

Screening data deposited in PubChem BioAssay by several laboratories.
